Measurements published in PubChem BioAssay (NCATS).
Results filed as inconclusive are left out. Unmarked numbers belong to inactive results. Calls follow the shape of the dose curve; as a rule, active = well fitted inhibition curve with a large enough effect; inconclusive = small, poorly fitted or top-dose-only effect; inactive = flat fitted curve, though single readings scatter.

system: KB-3-1; test: Cytotoxic Profiling of Annotated Libraries Using Quantitative High-Throughput Screening (AID 1296008); conditions: Five cell lines viability, CellTiter-Glo ATP luminescence, 48-72 h; max response: stronger effect = lower value; also: nearly all actives have a fitted effect of over 60% in size
How it was run: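 Cells exposed to compounds for 48 or 72 hr at 37 degrees Celsius. Viability read as ATP-coupled luminescence with CellTiter-Glo after 10 min at room temperature.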
% is scaled to controls: 0 for no effect and ±100 for the full control effect.

Structure (SMILES)	max response
FC(F)OC(F)(F)C(F)Cl (configuration not stated)	-1.37%
N#CC(C#N)=Cc1cc(O)c(O)c(O)c1	-23.8%
CCN(CC)C(=O)N[C@H]1C[C@@H]2c3cccc4[nH]cc(c34)C[C@H]2N(C)C1	-7.12%
CCON=O	-2.91%
Cc1cc(C)cc(C(=O)OC2C[C@H]3CC[C@@H](C2)N3C)c1 (some centres not stated)	-7.52%
CN1CCCC(=C(c2cccs2)c2cccs2)C1	-14.6%
O=Cc1ccco1	3.99%
O=C1CCCCC1CN1CCCCC1 (configuration not stated)	4.12%
O=c1[nH]cc(N(CCCl)CCCl)c(=O)[nH]1	-15%
CCOC(=O)/C=C(C)/C=C/C[C@@H](C)CCCC(C)C	3.85%
C[C@]12C[C@H]3S[C@H]3C[C@@H]1CC[C@@H]1[C@@H]2CC[C@]2(C)[C@@H](O)CC[C@@H]12	5.47%
O=[N+]([O-])c1ccccc1	12.1%
O=C1CCO1	-17.3%
CN(C)[C@@H]1C(=O)C(C(N)=O)=C(O)[C@@]2(O)C(=O)C3=C(O)c4c(O)ccc(Cl)c4[C@@](C)(O)[C@H]3C[C@@H]12	2.99%
C#CC(C)(O)CC (configuration not stated)	-2.82%
C[C@]12CC[C@H]3[C@@H](CCC4=C(Cl)C(=O)CC[C@@]43C)[C@@H]1CC[C@@H]2O	3.69%
CC[C@H]1[C@@H]2C[C@H]3[C@@H]4N(C)c5ccccc5[C@]45C[C@@H](C2[C@H]5O)N3[C@@H]1O (some centres not stated)	-5.46%
CCCC(C)C1(CC)C(=O)NC(=O)NC1=O (configuration not stated)	-12.9%
Clc1ccc(C2(Cn3cncn3)OCCO2)c(Cl)c1	4.69%
F/C(COc1ccc2c(c1)[nH]c1ccccc12)=C1/CN2CCC1CC2	-8.12%
ClC=C(Cl)Cl	-14.2%
c1ccc(C2(N3CCCC3)CCCCC2)cc1	2%
